# Experimental data as given in PubChem BioAssay AID485270 (The Scripps Research Institute Molecular Screening Center, 2010).
# The campaign covered roughly 330,000 compounds. About 5,800 (1.8%) were called active. Rule as the data show it: active = inhibition mostly above about 38% (no sharp cut-off); inactive = mostly below about 40%. The entries come from a sample that favours actives as a whole.
# Molecular target: Orexin/Hypocretin receptor type 1 (Homo sapiens) (UniProt O43613)
# Experiment: blocks the human orexin 1 receptor (AID 485270);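 also: 0% = agonist challenge alone and 100% = reference antagonist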
# Conditions: OX1R-expressing cells, FRET antagonist read-out; at 6.6 µM; active compounds read high
# Chain of Orexin/Hypocretin receptor type 1 (Homo sapiens) (O43613 whole entry, looked up): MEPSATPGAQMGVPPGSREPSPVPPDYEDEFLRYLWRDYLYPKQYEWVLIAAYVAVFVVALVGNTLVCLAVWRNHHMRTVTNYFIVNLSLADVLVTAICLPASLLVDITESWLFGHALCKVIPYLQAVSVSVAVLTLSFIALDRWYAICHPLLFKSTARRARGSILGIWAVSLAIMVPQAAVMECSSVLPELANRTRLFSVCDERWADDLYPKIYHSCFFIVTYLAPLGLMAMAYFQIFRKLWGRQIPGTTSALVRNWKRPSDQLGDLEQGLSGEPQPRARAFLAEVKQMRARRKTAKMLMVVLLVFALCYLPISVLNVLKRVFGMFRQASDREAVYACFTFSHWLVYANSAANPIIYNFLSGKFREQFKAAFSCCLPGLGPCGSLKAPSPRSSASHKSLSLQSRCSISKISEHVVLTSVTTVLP
row,SMILES,inhibition
1,O=C(CCNC(=O)c1ccccc1)NN=Cc1ccc(Br)o1,13.7% (inactive)
2,O=C(Cc1ccccc1)N1CCN(S(=O)(=O)c2ccc([N+](=O)[O-])cc2)CC1,88.8% (active)
3,CCOC(=O)C1Sc2[nH]c(=O)sc2C(c2ccc(Cl)cc2)C1C(=O)OCC (stereo unspecified),49.6% (active)
4,Cc1ccsc1C(=O)OCC(=O)NCCc1ccccc1,1.76% (inactive)
5,COc1cccc(NC(=O)CN(C)C(=O)Cc2ccc(Cl)cc2Cl)c1,17.8% (inactive)
6,COc1cc(C(=O)NCC(=O)N2CC=C(c3ccccc3)CC2)cc(OC)c1OC,13.7% (inactive)
7,O=C(O[C@H]1[C@H](Cc2ccccc2)NS(=O)(=O)[C@H]2C[C@@H]3C=C[C@]12O3)c1ccc([N+](=O)[O-])cc1,15.9% (inactive)
8,CCOc1ccc(OCC)c(NC(=O)CN(C)S(=O)(=O)c2cccc3nsnc23)c1,41.7% (inactive)
9,O=C(NCCN1C(=O)S/C(=C\c2cccnc2)C1=O)c1ccc(S(=O)(=O)N2CCCC2)cc1,41% (inactive)
10,O=C(CSc1nccn1-c1cccc(F)c1)NC1CCCC1,1.88% (inactive)
11,COc1ccc(/C=C2\SC(=O)N(CCC(=O)NCCCn3ccnc3)C2=O)cc1,33.5% (inactive)
12,N#C/C(=C1\CCCN1)c1nc(-c2ccccc2)cs1,84.1% (active)
13,Cc1noc(C)c1S(=O)(=O)N(C)C[C@H]1Oc2ccc(NC(=O)C3CCCCC3)cc2C(=O)N([C@H](C)CO)C[C@@H]1C,3.64% (inactive)
14,COc1ccccc1CNC(=O)c1ccc(Cl)c(S(=O)(=O)N2CCCC2)c1,16.6% (inactive)
15,Cc1ccc(NS(=O)(=O)c2ccc(C(C)C)cc2)cc1S(=O)(=O)N1CCOCC1,1.43% (inactive)
16,CC(C)(C)NC(=O)CN(C(=O)c1csnn1)c1ccccc1-c1ccccc1,67.4% (active)
17,O=C(NN=Cc1ccc(N2CCOCC2)cc1)c1cc2ccccc2cc1O,8.04% (inactive)
18,Cc1cc(=O)oc(C)c1C(=O)NCc1ccc(F)cc1,19.4% (inactive)
19,CCn1c(SCC(=O)c2ccc3ccccc3c2)nnc1-c1cccs1,79.6% (active)

row,SMILES,inhibition
1,COc1ccc(C)cc1NC(=O)CSc1cccc[n+]1[O-],-5.73% (inactive)
2,CCCCNc1c(-c2cccc(Sc3ccc(OC)cc3)c2)nc2ccccn12,32.8% (inactive)
3,Cc1ccc(S(=O)(=O)N2CCN(C(=O)COC(=O)CNC(=O)c3ccc(C(C)(C)C)cc3)CC2)c(C)c1,1.85% (inactive)
4,COc1cc(OC)cc(-c2sc3ccc(OC)cc3c2-c2ccc3cc[nH]c3c2)c1,18.3% (inactive)
5,COC(=O)c1ccc(C)c(NC(=O)Cn2c(C)csc2=O)c1,2.56% (inactive)
6,O=C(CN1C(=O)c2cccc3cccc1c23)Nc1ccccc1,26.3% (inactive)
7,O=C(CN1C(=O)NC(Cc2c[nH]c3ccccc23)C1=O)Nc1ccccc1C(F)(F)F (stereo unspecified),3.6% (inactive)
8,CCCCN(CC)C(=S)Nc1ccc2nc3n(c(=O)c2c1)CCCCC3,5.73% (inactive)
9,O=C(CNC(=O)c1ccccc1F)OCC(=O)c1c[nH]c2ccccc12,3.49% (inactive)
10,CCN1C(=O)/C(=C2\SC(N3CCCCC3)=NC2=O)c2ccccc21,42.2% (active)
11,COc1ccc(N(C)C(=O)C2CCN(S(=O)(=O)c3cccc4nsnc34)CC2)cc1,14.4% (inactive)
12,Cc1noc(C)c1S(=O)(=O)N(C)C[C@H]1Oc2c(NC(=O)Nc3ccc4c(c3)OCO4)cccc2C(=O)N([C@H](C)CO)C[C@@H]1C,2.76% (inactive)
13,CCNC(=S)N1CCN(S(=O)(=O)c2ccc(Cl)s2)CC1,13.3% (inactive)
14,CCCC(CNC(=O)COC(=O)C1=NNC(=O)CC1)c1ccc(Cl)cc1Cl (stereo unspecified),9.27% (inactive)
15,CCN1/C(=C/c2ccc3ccc(C)cc3[n+]2CC)Sc2ccccc21,38.5% (inactive)
16,O=C(CC1SCCNC1=O)Nc1ccc(Cl)c(Cl)c1 (stereo unspecified),10.1% (inactive)
17,Cc1ccccc1-n1nnc2c(=O)oc3ccccc3c21,51.9% (active)
18,CCOC(=O)c1c(NC(=O)C2CCN(S(=O)(=O)c3ccc(Cl)cc3)CC2)sc2c1CCCC2,6.08% (inactive)
19,c1ccc(-c2nc(NCc3ccco3)c3ccccc3n2)cc1,81.6% (active)

row,SMILES,inhibition
1,CCOc1cc(-c2cc(-c3ccc(NC(C)=O)cc3)nc(N)c2C#N)ccc1O,25.9% (inactive)
2,O=C(CN1C(=O)S/C(=C\c2ccccc2F)C1=O)NCCCn1ccnc1,20.4% (inactive)
3,Cc1cccc(OP(=O)(Nc2c(C)n(C)n(-c3ccccc3)c2=O)Oc2cccc(C)c2)c1,61.5% (active)
4,O=C(NCCN1CCOCC1)c1cc(-c2cccs2)nc2ccccc12,18.8% (inactive)
5,Cc1noc(C)c1NC(=O)Nc1cccc2c1O[C@H](CN(C)S(=O)(=O)c1c(C)noc1C)[C@@H](C)CN([C@H](C)CO)C2=O,-0.11% (inactive)
6,COc1ccccc1N1CC(C(=O)NCCN2C(=O)S/C(=C\c3cccnc3)C2=O)CC1=O (stereo unspecified),29.4% (inactive)
7,COc1ccc(Cl)cc1NC(=O)COC(=O)c1ccc(Br)o1,5.94% (inactive)
8,CC1CCCCC1NC(=O)Cn1c(=O)cnc2ccccc21 (stereo unspecified),7.4% (inactive)
9,CC(C)(C)c1cc[n+](-c2[nH]c(=O)sc2/C=N/N=C(\[O-])c2ccccc2)cc1,59.4% (active)
10,O=C1[C@@H](c2ccccc2)[C@@H](c2ccccc2)N1c1cccnc1,26% (inactive)
11,CCCCNC(=O)C(C)N(CCN(C)C)C(=O)CCCCCN1C(=O)NC(c2ccc(Cl)cc2)C(C(=O)OCc2ccccc2)=C1C (stereo unspecified),7.69% (inactive)
12,O=C(Cc1ccc(Cl)c(Cl)c1)Nc1ccc(SC(F)F)cc1,17.7% (inactive)
13,COc1ccc(C(=O)O/N=C(\N)c2ccccn2)cc1[N+](=O)[O-],28.6% (active)
14,COc1cccc(CNC(=O)COC(=O)CN2C(=O)NC3(CCCCC3C)C2=O)c1 (stereo unspecified),4.53% (inactive)
15,COc1ccc(C(=O)NCC(=O)N/N=C/c2ccc([N+](=O)[O-])s2)cc1OC,44% (inactive)
16,Cn1nnc2cc(C(=O)NCCC3=CCCCC3)ccc21,20.7% (inactive)
17,CN(C)CCNC(=O)c1[nH]nc2c1CCc1ccccc1-2,3.78% (inactive)
18,O=C(Cc1c(F)cccc1Cl)Nc1ccc(-n2cnnn2)cc1,3.25% (inactive)
